Source: PubChem
LGR2 antag – Drosophila LGR2 receptor signaling inhibition; HEK293 LGR2, CRE-luciferase, bursicon-stimulated, 4 h; inhibition, % at 9.99 µM; 380,000 tested, 0.35% active; AID 720647;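 active means drop in luminescence signal, shown as inhibition above about 50% in the replicate tests, limit read from the data, passing the limit was not always enough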;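 further: agonist challenge used bursicon conditioned medium at about half maximal strength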
EBV LMP1 NFkB – inhibitors of Epstein-Barr LMP1-induced NF-kappaB reporter; LMP1-induced NF-kappaB luciferase reporter cells, luminescence; AID 504558; inhibition, % at 12.5 µM; 350,000 tested, 0.69% active; in the data active means inhibition above about 41%;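 further: 0% = neutral control wells and 100% = reference inhibitor control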
EWS-Fli inh – inhibitors of EWS/Fli oncoprotein transcriptional activity; A673 NR0B1-luciferase reporter, viability-normalised; inhibition, % at 12.6 µM; 350,000 tested, 0.67% active; AID 651661;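 active means mean inhibition of at least 50% after viability correction, with every replicate also passing that limit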;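 further: firefly luciferase signal divided by Alamar Blue viability fluorescence both relative to DMSO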
TWEAK-Fn14 inh – blocks TWEAK-Fn14 interaction in a reporter cell assay | 360,000 tested, 2% active | TWEAK-stimulated Fn14 reporter cells, luciferase luminescence, 8 h | AID 1159606 | inhibition, % at 10 µM; in the data active means inhibition above about 50%
PAX8 reporter – PAX8 transcriptional activity inhibition. RMG-I TPO-luciferase reporter, SteadyGlo, 24 h. inhibition, % at 12.6 µM. 360,000 tested, 1.2% active;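 active means mean replicate inhibition at least 60% with every replicate also reaching 60%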;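 further: luciferase light reporting Pax8 driven TPO promoter activity; plate controls were median of neutral control wells for no effect and mitoxantrone controls for full effect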
TROY signal inh – TROY signaling inhibition; Q293 LMP1-TROYcd NF-kB luciferase reporter, 4 h; inhibition, % at 10 µM; 360,000 tested, 0.98% active; AID 1347056;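 active means compounds whose plate-normalised and pattern-corrected inhibition of the luciferase reporter signal at the single screening dose is 50% or more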
* = called active by the depositor. An excerpt weighted towards active compounds, which were near 3.2% of everything screened.

`N#Cc1c(Nc2ccccc2)sc(C(=O)c2ccc(F)cc2)c1N` gave LGR2 antag -12, EBV LMP1 NFkB 43*, TWEAK-Fn14 inh 10, PAX8 reporter 32 and TROY signal inh 10.
Screening COCC(=O)N1CC2(C1)[C@@H](c1ccc(-c3ccccc3)cc1)[C@@H](CO)N2C(=O)COC returned LGR2 antag 6 and EWS-Fli inh -3.
Screening C[C@H]1CN([C@@H](C)CO)C(=O)CCCn2nncc2CO[C@H]1CN(C)C(=O)CCCN(C)C returned LGR2 antag 10, EWS-Fli inh 4 and PAX8 reporter -13.
CC(C)NC(=O)Nc1ccc2c(c1)C(=O)N([C@@H](C)CO)C[C@H](C)[C@H](CN(C)Cc1ccc3c(c1)OCO3)O2 was read as LGR2 antag -11, EWS-Fli inh 2 and PAX8 reporter -2.
For CN(C)c1nc(N)c([N+](=O)[O-])c(NCc2ccccc2)n1 the results were LGR2 antag -7, EBV LMP1 NFkB -44, EWS-Fli inh -5, TWEAK-Fn14 inh -79, PAX8 reporter 68* and TROY signal inh 13.
Screening C[C@@H]1CN([C@@H](C)CO)C(=O)c2cccc(NC(=O)C3CC3)c2O[C@H]1CN(C)Cc1ccncc1 returned LGR2 antag -5, EWS-Fli inh -1 and PAX8 reporter -13.
`COc1cccc(S(=O)(=O)N2CC[C@@H]3[C@H](CO)Nc4ccc(C5=CCCCC5)cc4[C@@H]32)c1` gave LGR2 antag 0, EWS-Fli inh -1 and PAX8 reporter 91*.
C[n+]1c2n(c3ccccc31)N=C(c1ccc(-c3ccccc3)cc1)CS2 was read as LGR2 antag -24, EBV LMP1 NFkB 23, EWS-Fli inh 43, TWEAK-Fn14 inh 54*, PAX8 reporter 96* and TROY signal inh 20.
For C=CCNC(=O)[C@@H]1[C@H]2C(=O)O[C@H](c3ccccc3)[C@H](c3ccccc3)N2[C@H](c2ccc(OCCO)cc2)[C@@]12C(=O)N(C(=O)OCCOC)c1ccc(C#Cc3ccc(OC)cc3)cc12 the results were EWS-Fli inh 4 and PAX8 reporter 0.
`COc1cc(/C=C2\COC/C(=C\c3ccc(O)c(OC)c3)C2=O)ccc1O` gave EBV LMP1 NFkB 24, EWS-Fli inh 77*, TWEAK-Fn14 inh -12, PAX8 reporter 53 and TROY signal inh 49.
CSCCC(NS(=O)(=O)c1ccc2c(c1)OCCO2)C(=O)N(C)Cc1ccc(C)cc1 (stereo not drawn) was read as LGR2 antag 10, EBV LMP1 NFkB 3, EWS-Fli inh -8, TWEAK-Fn14 inh 15, PAX8 reporter 16 and TROY signal inh 1.
For Cc1cc(C)c(S(=O)(=O)c2ccc(Cl)cc2)c(Cl)n1 the results were LGR2 antag 6, EBV LMP1 NFkB 0, EWS-Fli inh 4, TWEAK-Fn14 inh -5, PAX8 reporter 9 and TROY signal inh -5.
Screening CCC(Sc1nc(C)cc(C)n1)C(=O)Nc1ccc(Cl)cn1 (stereo not drawn) returned EBV LMP1 NFkB 3 and TWEAK-Fn14 inh 59*.
COc1cc(-c2cnc3c(NC=O)cc(-c4ccc(S(C)(=O)=O)cc4)cn23)cc(OC)c1OC was read as LGR2 antag -8, EWS-Fli inh 42, TWEAK-Fn14 inh -13, PAX8 reporter 62* and TROY signal inh 0.
Screening O[C@H]1CN(CC2CCCCC2)[C@@H](c2ccc(Cl)cc2)C[C@@H]1n1cc(-c2ccc(F)cc2)nn1 returned LGR2 antag 5, EBV LMP1 NFkB 3, EWS-Fli inh 6, TWEAK-Fn14 inh 50*, PAX8 reporter 23 and TROY signal inh 10.
For Cc1ccc(S(=O)(=O)N2CCOCC2)cc1C(=O)NCCN1C(=O)S/C(=C\c2ccccc2Cl)C1=O the results were LGR2 antag 29, EBV LMP1 NFkB 0, TWEAK-Fn14 inh -1, PAX8 reporter 11 and TROY signal inh 3.
For C[C@@H]1CCCCO[C@@H](CN(C)Cc2ccc(Cl)c(Cl)c2)[C@@H](C)CN([C@@H](C)CO)C(=O)c2cc(NC(=O)c3ccccc3)ccc2O1 the results were LGR2 antag 9, EWS-Fli inh 9 and PAX8 reporter 66*.
For CO[C@H]1CN(C)C(=O)c2ccc(NC(=O)NC(C)C)cc2OC[C@H](C)N(Cc2ccccn2)C[C@H]1C the results were LGR2 antag 2, EWS-Fli inh -6 and PAX8 reporter -4.
For COc1ccc(-c2cc(NC=O)c3ncc(-c4ccc(OC)c(OC)c4)n3c2)c(OC)c1 the results were LGR2 antag -46, EWS-Fli inh 47, TWEAK-Fn14 inh 10, PAX8 reporter 83* and TROY signal inh -1.
`COc1ccc(S(=O)(=O)N(C)C[C@@H]2OCCCC[C@H](C)Oc3ccc(NS(=O)(=O)c4ccccc4)cc3C(=O)N([C@@H](C)CO)C[C@H]2C)cc1` gave LGR2 antag 2, EWS-Fli inh -2 and PAX8 reporter 22.
For CC(C)(C)OC(=O)[C@H](Cc1ccccc1)NC(=O)c1nc[nH]c1C(=O)N[C@@H](Cc1ccccc1)C(=O)OC(C)(C)C the results were LGR2 antag 31, EBV LMP1 NFkB -4, EWS-Fli inh 17, TWEAK-Fn14 inh 5, PAX8 reporter 104* and TROY signal inh 5.
`Cc1cc(-c2nn3c(C)nnc3s2)ccc1NC(=O)C(C)(C)C` gave EBV LMP1 NFkB 14, TWEAK-Fn14 inh 52*, PAX8 reporter -7 and TROY signal inh 26.
Screening Cc1nc([N+](=O)[O-])c(Br)n1Cc1ccc(Cl)c(Cl)c1 returned LGR2 antag 22, EBV LMP1 NFkB -9, EWS-Fli inh 54*, TWEAK-Fn14 inh 81*, PAX8 reporter 23 and TROY signal inh 31.
Screening C[C@H]1CCCCO[C@H](CN(C)S(=O)(=O)c2ccccc2)[C@@H](C)CN([C@@H](C)CO)C(=O)c2cc(NS(=O)(=O)c3ccc(Cl)cc3)ccc2O1 returned LGR2 antag 6, EWS-Fli inh 13 and PAX8 reporter 100*.
`C[C@@H]1CCCCO[C@@H](CN(C)Cc2ccc3c(c2)OCO3)[C@@H](C)CN([C@H](C)CO)C(=O)c2cc(NC(=O)c3ccncc3)ccc2O1` gave LGR2 antag 3, EWS-Fli inh -1 and PAX8 reporter -4.
`Cc1cc(O)c(C(C)C)cc1NC(=O)c1ccccc1Cl` gave EBV LMP1 NFkB -1, EWS-Fli inh -12, TWEAK-Fn14 inh -14, PAX8 reporter 70* and TROY signal inh -26.
`O=C(C[C@H]1CC[C@@H](NC(=O)c2ccc3c(c2)OCO3)[C@H](CO)O1)NCc1ccc(Cl)cc1` gave LGR2 antag 8, EWS-Fli inh -1 and PAX8 reporter 10.
C[C@@H]1CCCCO[C@H](CN(C)C(=O)Nc2ccc(F)cc2)[C@@H](C)CN([C@H](C)CO)C(=O)c2cc(NC(=O)Nc3ccc(F)cc3)ccc2O1 was read as LGR2 antag 12, EWS-Fli inh 6 and PAX8 reporter -5.
CO[C@H](CN(C)Cc1ccc(-c2ccccn2)cc1)[C@H](C)CN(C(=O)Nc1ccc(F)cc1)[C@H](C)CO was read as LGR2 antag 5 and EWS-Fli inh -7.
